DRD3 antagonist = antagonists of human D3 dopamine receptor; P35462; D3R cells, DiscoveRx beta-arrestin luminescence, antagonist mode; stronger effect = lower value; max response, negative = inhibition, %; actives 2.5% (n = 360,000); AID 652054; in the data active = max response below about -50%; inconclusive = no clear call, values can overlap the other calls
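Cells expressing the human receptor were seeded at 1500 cells/well, incubated overnight at 37 degrees C in 5% CO2, then exposed to library compounds with dopamine controls for 90 minutes at 37 degrees C before luminescent detection.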
D1 antagonist = blocks dopamine activation of the human D1 receptor | P21728 | HEK293 TREx D1 cells, calcium flux, dopamine EC80; stronger effect = lower value | activity change, negative = inhibition, % at 10 µM | actives 3.2% (n = 360,000) | AID 504652; in the data active = activity change below about -30%
Target sequence (P21728 whole entry, looked up): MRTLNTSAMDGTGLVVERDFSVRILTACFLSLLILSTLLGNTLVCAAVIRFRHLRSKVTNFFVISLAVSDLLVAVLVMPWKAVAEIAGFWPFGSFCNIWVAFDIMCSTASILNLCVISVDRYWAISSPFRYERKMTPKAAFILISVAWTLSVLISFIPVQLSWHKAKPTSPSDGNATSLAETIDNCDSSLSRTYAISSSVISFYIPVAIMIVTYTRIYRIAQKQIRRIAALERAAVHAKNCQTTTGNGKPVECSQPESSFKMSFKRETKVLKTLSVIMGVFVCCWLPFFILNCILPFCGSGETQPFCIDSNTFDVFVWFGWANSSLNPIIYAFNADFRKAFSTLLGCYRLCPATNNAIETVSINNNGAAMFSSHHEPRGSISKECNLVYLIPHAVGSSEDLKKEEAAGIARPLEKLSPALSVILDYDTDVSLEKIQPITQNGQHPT
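Kinetic fluorescence of a calcium dye serves as the read-out. D1-expressing Hek293 Trex cells, induced overnight at 30 C, are exposed to compound for 180 s before an EC80 dopamine addition, then read 180 s further.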
DRD3 agonist = D3 dopamine receptor (human) agonism | P35462 | D3R DiscoveRx beta-arrestin cells, luminescence, 90 min | max activation, % | actives 0.58% (n = 410,000); in the data active = max activation above about 30%
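Agonist mode: compounds and dopamine controls were applied to plated cells for 90 min at 37 degrees C after an overnight attachment at 1500 cells/well. Luminescent read-out followed 30 - 60 minutes at room temperature with DiscoveRx detection reagent.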
D1 agonist = human D1 receptor agonism; P21728; HEK293 T-REx D1 cells, calcium flux, agonist mode; activation, % at 2 µM; actives 1% (n = 360,000); AID 504660; in the data active = activation above about 30%
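Agonism was scored from calcium flux recorded over 180 s (1 read/s) after pintool compound addition, following a 10-cycle baseline. Cells were inducible force-coupled HEK293 TREx D1, plated overnight at 30 C and loaded with no-wash calcium dye.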
D1 PAM = enhances dopamine response at the human D1 receptor. P21728. HEK293 TREx D1 cells, calcium flux, dopamine EC20 potentiation. potentiation, % at 10 µM. actives 0.036% (n = 360,000). AID 504651; in the data active = potentiation above about 30%
Numbers stand for hits; - = inactive; ? = inconclusive; . = not tested or not shown. An excerpt weighted towards active compounds, which were near 6% of everything screened.

SMILES	DRD3 antagonist	D1 antagonist	DRD3 agonist	D1 agonist	D1 PAM
CC(Sc1ccc(Cl)cc1)C(=O)Nc1ccc(S(=O)(=O)N2CCOCC2)cc1 (configuration not stated)	-	-	-	56	-
CNC(=O)c1cc(Oc2ccc(NC(=O)Nc3ccc(Cl)c(C(F)(F)F)c3)cc2)ccn1	-58	-	-	-	-
NC(=O)c1ccsc1NC(=O)COC(=O)Cc1ccsc1	-	-39	-	-	-
COc1cc(C)ccc1OCCSc1nnc(-c2ccc(C)cc2)o1	.	-	-	-	-
COc1ccccc1N1CCN(C(=S)Nc2ccc(S(=O)(=O)N3CCOCC3)cc2)CC1	-	-	-	-	-
COC(=O)c1cc(S(=O)(=O)Nc2nn(C)c3ccccc23)oc1C	-	-	-	-	-
Cc1cc2c(s1)c1cnn(Cc3c(F)c(F)c(C)c(F)c3F)c(=O)c1n2C	.	-	.	-	-
CCOC(=O)C1=C(CSc2nc(CC)c(C)cc2C#N)OC(N)=C(C#N)C1c1ccc(OC)cc1 (configuration not stated)	-	-	-	-	-
CCOc1ccc(-c2cc(C(=O)N3CCN(c4cccc(C(F)(F)F)c4)CC3)c3ccccc3n2)cc1	.	-	-	-	-
COc1ccccc1N1CCN(C2CCN(S(=O)(=O)c3ccc(C)cc3)CC2)CC1	-70	-	-	-	-
CN1/C(=C/C(=O)COC(=O)CN2C(=O)C3CC=CCC3C2=O)C(C)(C)c2ccccc21 (configuration not stated)	-	.	-	.	.
C[C@H](CO)N1C[C@H](C)[C@@H](CN(C)C(=O)Nc2ccc(C(F)(F)F)cc2)Oc2ccc(NS(=O)(=O)c3cccs3)cc2C1=O	-	.	30.1	.	.
Cc1ccc(CN2CCSc3ccc(C(=O)NC4CCN(Cc5ccccc5)CC4)cc32)cc1	-83	-	-	-	-
CCC(C)[C@H](N)c1nnc(SCc2ccc(Cl)c(Cl)c2)o1 (some centres not stated)	.	-	-	54.1	-
Cc1ccc(S(=O)(=O)NCCc2sc3nc(-c4ccccc4)nn3c2C)cc1C	.	.	-	-	-
CCc1ccc2ncc3c(-c4ccccc4)nn(-c4ccccc4)c3c2c1	.	-	-	-	-
CC(=O)c1cc(NC(=O)c2cccc(C(F)(F)F)c2)c(=O)oc1/C=C/N(C)C	-	.	-	.	.
COc1ccc(COc2ncnc3ccc(Br)cc23)cc1F	-	-	-	-	32
COc1cccc(NC(=O)CN(C)C(=O)c2cccc(S(=O)(=O)N3CCN(c4ccc(F)cc4)CC3)c2)c1	-	-33.9	-	-	-
Cc1ccc(NC(=O)CSc2nc(-c3ccco3)nc3cc(=O)[nH]n23)cc1	.	-	-	-	-
COc1ccc(OC)c(CNC(=O)Cc2ccc(NC(=O)N3CCSc4ncccc43)cc2)c1	.	-	-	-	-
COc1ccc(NC(=O)c2oc3ccccc3c2NC(=O)c2cccc(F)c2)c(OC)c1	.	-	-	-	-
CCC(CC)C(=O)OCc1cc(=O)n2nc(C3CC3)sc2n1	.	-	45	-	-
CN(C)C(=O)CNC(=O)Cc1ccccc1	.	.	-	.	.
Cc1ccc(C(=O)NNC(=O)CSc2nnc(-c3ccncc3)n2C)cc1	-75	-	-	-	-
SMILES	DRD3 antagonist	D1 antagonist	DRD3 agonist	D1 agonist	D1 PAM
CNC(=O)c1cn(-c2ccccc2)c(=O)c2ccccc12	-	-73.3	-	-	-
COC(=O)Cc1ccc(OC2(C)CCN(Cc3csc4ccccc34)C2)cc1 (configuration not stated)	-86	.	-	.	.
COCCCn1c(=O)/c(=C\c2ccc(OC(F)F)c(OC)c2)s/c1=C(/C#N)C(N)=O	-	-44	-	-	-
CSc1ccc(CCNC(=O)CCCn2nc(C)c3sc4ccccc4c3c2=O)cc1	.	-69	-	-	-
Cc1cc(OCc2cc(C(=O)N(C)C3CCOC3)no2)cc(C)c1Cl (configuration not stated)	-	-47	-	-	-
Cc1c(C(=O)N2CCOCC2)c(S(=O)(=O)Nc2cccc(C#N)c2)c(C)n1C	-	-49.5	-	-	-
Cc1nc2ccc(NC(=O)c3ccc(S(=O)(=O)N(C)c4ccccc4)cc3)cc2s1	-	-35	-	-	-
Cc1cccc(OC2CCN(Cc3c(C(=O)N4CCCC4)nc4ccccn34)CC2)c1	-	-44.2	-	-	-

Assay outcomes deposited in PubChem BioAssay by National Center for Advancing Translational Sciences (NCATS).
